The supplement of paper PMC12669032

What was measured:
Assay in all cases: growth AUC relative to DMSO control (median of replicates) (fraction); higher = more growth (less inhibition), active = hit call of the paper
Details in all cases: 20 µM; 24 h;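 active = AUC reduced over 20% with Padj below 0.05 in at least 2 of 3 replicates; inactive = otherwise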
[1] = system: Akkermansia muciniphila
Procedure, shortened: (§1)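 Hourly OD600 readings over 24 h tracked anaerobic gut bacterial monocultures grown at 37 °C in mGAM from OD600 0.05 with 20 µM compound (1% DMSO). After the minimum OD was set to 0, area under the growth curve was normalised to the plate median of solvent-only wells, or to row and column medians on the industrial chemical plate. Values are medians of three biological replicates grown on separate days.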

[2] = system: Bacteroides caccae
Procedure, shortened: as §1

[3] = system: Bacteroides clarus
Procedure, shortened: as §1

[4] = system: Bacteroides dorei
Procedure, shortened: as §1

[5] = system: Bacteroides stercoris
Procedure, shortened: as §1

[6] = system: Bacteroides thetaiotaomicron
Procedure, shortened: as §1

[7] = system: Bacteroides uniformis
Procedure, shortened: as §1

[8] = system: Bifidobacterium longum subsp. longum
Procedure, shortened: as §1

[9] = system: Clostridium difficile
Procedure, shortened: as §1

[10] = system: Collinsella aerofaciens
Procedure, shortened: as §1

[11] = system: Coprococcus comes
Procedure, shortened: as §1

[12] = system: Escherichia coli ED1a
Procedure, shortened: as §1

[13] = system: Escherichia coli IAI1
Procedure, shortened: as §1

[14] = system: Eubacterium rectale
Procedure, shortened: as §1

[15] = system: Fusobacterium nucleatum subsp. animalis
Procedure, shortened: as §1

[16] = system: Lactobacillus gasseri
Procedure, shortened: as §1

[17] = system: Lactobacillus paracasei
Procedure, shortened: as §1

[18] = system: Odoribacter splanchnicus
Procedure, shortened: as §1

[19] = system: Parabacteroides distasonis
Procedure, shortened: as §1

[20] = system: Parabacteroides merdae
Procedure, shortened: as §1

Measured: growth AUC

COC(=O)CCCOc1ccc(Cl)cc1Cl
inactive: [1] 1.01 | [2] 0.964 | [3] 1.02 | [4] 0.922 | [5] 0.997 | [6] 1.01 | [7] 0.945 | [8] 1.04 | [9] 0.973 | [10] 0.987 | [11] 0.968 | [12] 0.983 | [13] 0.958 | [14] 1.1 | [15] 0.966 | [16] 0.916 | [17] 0.916 | [18] 0.925 | [19] 0.791 | [20] 0.97

N#Cc1cc(Cl)c(O)c(Cl)c1
inactive: [1] 1.12 | [2] 1 | [3] 1 | [4] 0.982 | [5] 0.935 | [6] 0.994 | [7] 0.947 | [8] 1.03 | [9] 0.997 | [10] 1 | [11] 1.02 | [12] 0.926 | [13] 0.9 | [14] 0.972 | [15] 1.03 | [16] 1.17 | [17] 1.03 | [18] 0.998 | [19] 0.956 | [20] 0.93

Cc1cccc(C)c1N(CC(=O)O)C(=O)CS(=O)(=O)[O-].[Na+]
inactive: [1] 0.891 | [2] 1.01 | [3] 0.939 | [4] 0.998 | [5] 0.888 | [6] 1.01 | [7] 1 | [8] 0.938 | [9] 1.05 | [10] 0.973 | [11] 0.996 | [12] 0.973 | [13] 0.946 | [14] 0.847 | [15] 0.941 | [16] 0.987 | [17] 0.928 | [18] 1.01 | [19] 0.965 | [20] 0.997

O=C(Oc1ccccc1)n1c(C(F)(F)F)nc2cc(Cl)c(Cl)cc21
inactive: [8] 0.891 | [10] 0.958 | [11] 1.03 | [15] 0.71
active: [1] 0.177 | [2] 0.215 | [3] 0.121 | [4] 0.236 | [5] 0.0063 | [6] 0.0816 | [7] 0.0127 | [9] 0.561 | [12] 0.704 | [13] 0.588 | [14] 0.635 | [16] 0.431 | [17] 0.688 | [18] 0.0297 | [19] 0.106 | [20] 0.144

c1ccc(Sc2ccccc2)cc1
inactive: [1] 1.03 | [2] 1.01 | [3] 1.08 | [4] 1.01 | [5] 1.05 | [6] 0.982 | [7] 1.05 | [8] 1.03 | [9] 1.02 | [10] 1.04 | [11] 1.02 | [12] 1.03 | [13] 0.967 | [14] 1.02 | [15] 1.08 | [16] 1.1 | [17] 1.04 | [18] 0.503 | [19] 1.01 | [20] 1

CSc1nc(NC2CC2)nc(NC(C)(C)C)n1
inactive: [1] 0.845 | [2] 1.03 | [3] 0.988 | [4] 1.03 | [5] 0.871 | [6] 0.895 | [7] 1 | [8] 1.04 | [9] 1.04 | [10] 1.06 | [11] 0.981 | [12] 1.03 | [13] 1.03 | [14] 0.974 | [15] 1.06 | [16] 1.05 | [17] 0.987 | [18] 1.11 | [19] 1.02 | [20] 0.991

COC(=O)c1ccc(I)cc1S(=O)(=O)[N-]C(=O)Nc1nc(C)nc(OC)n1.[Na+]
inactive: [1] 1.25 | [2] 0.901 | [3] 0.992 | [4] 0.933 | [5] 1.01 | [6] 1.06 | [7] 0.941 | [8] 1.01 | [9] 0.991 | [10] 0.977 | [11] 0.947 | [12] 1.02 | [13] 0.948 | [14] 1.07 | [15] 1.14 | [16] 0.919 | [17] 0.969 | [18] 1.07 | [19] 0.95 | [20] 1.01

Br[C@@H]1CC[C@@H](Br)[C@@H](Br)CC[C@@H](Br)[C@@H](Br)CC[C@H]1Br
inactive: [1] 1.01 | [2] 0.983 | [4] 0.924 | [6] 0.967 | [7] 0.928 | [9] 1.01 | [11] 0.934 | [12] 0.897 | [13] 0.979 | [14] 1 | [15] 1.01 | [16] 0.947 | [17] 0.996 | [18] 0.983 | [20] 0.931
active: [3] 0.795 | [5] 0.573 | [8] 0.779 | [10] 0.796 | [19] 0.682

COc1ccc(Cl)c(Cl)c1Cl
inactive: [1] 0.963 | [2] 1.03 | [3] 1.01 | [4] 1.02 | [5] 0.971 | [6] 0.991 | [7] 1 | [8] 0.986 | [9] 0.964 | [10] 1.01 | [11] 0.994 | [12] 0.983 | [13] 1.02 | [14] 0.966 | [15] 0.982 | [16] 1.01 | [17] 0.993 | [18] 1.01 | [19] 1.04 | [20] 0.961

CCCCCCC(C)OC(=O)COc1nc(F)c(Cl)c(N)c1Cl (stereo not given)
inactive: [1] 0.94 | [2] 0.885 | [3] 0.874 | [4] 1 | [5] 0.699 | [6] 0.97 | [7] 0.874 | [8] 0.848 | [9] 0.952 | [10] 0.928 | [11] 0.928 | [12] 1 | [13] 1.01 | [14] 0.875 | [15] 0.935 | [16] 0.967 | [17] 0.942 | [18] 1.04 | [19] 0.919 | [20] 0.891

CCCCCCCCCC[N+](C)(C)Cc1ccccc1.[Cl-]
inactive: [1] 0.987 | [2] 0.962 | [3] 0.987 | [4] 0.979 | [5] 1.21 | [6] 0.996 | [7] 0.896 | [8] 0.866 | [9] 0.921 | [10] 0.848 | [11] 0.9 | [12] 1 | [13] 0.969 | [14] 0.91 | [15] 1.02 | [16] 0.712 | [17] 1.06 | [18] 0.926 | [19] 0.847 | [20] 0.91

COC1CCC2(CC1)NC(=O)C(c1cc(C)ccc1C)C2O (stereo not given)
inactive: [1] 1.08 | [2] 0.974 | [3] 1.04 | [4] 1.02 | [5] 1.14 | [6] 0.999 | [7] 1.02 | [8] 1.05 | [9] 1.01 | [10] 1.05 | [11] 1.04 | [12] 1.03 | [13] 1.03 | [14] 1.11 | [15] 1.16 | [16] 0.99 | [17] 1.03 | [18] 1.01 | [19] 1.07 | [20] 1.02

N#Cc1ccc(CC(=NNC(=O)Nc2ccc(OC(F)(F)F)cc2)c2cccc(C(F)(F)F)c2)cc1 (mixture of isomers)
inactive: [1] 1 | [2] 1.03 | [3] 1.02 | [4] 1.03 | [5] 0.988 | [6] 1.02 | [7] 1.02 | [8] 0.999 | [9] 1.01 | [10] 1.03 | [11] 0.991 | [12] 0.986 | [13] 1.02 | [14] 0.963 | [15] 1.12 | [16] 1.15 | [17] 0.959 | [18] 1.02 | [19] 0.999 | [20] 0.936

O=C(O)Cc1cccc2ccccc12
inactive: [1] 0.984 | [2] 0.985 | [3] 0.969 | [4] 0.971 | [5] 0.963 | [6] 1 | [7] 1.04 | [8] 1.03 | [9] 0.994 | [10] 0.968 | [11] 0.941 | [12] 0.959 | [13] 0.991 | [14] 1.02 | [15] 1.01 | [16] 0.949 | [17] 1.02 | [18] 0.953 | [19] 0.987 | [20] 1.01

CCCC(C)(C)C(=O)Nc1ccc(Cl)cc1
inactive: [1] 0.942 | [2] 1 | [3] 1.01 | [4] 1.02 | [5] 1.01 | [6] 0.946 | [7] 0.955 | [8] 0.98 | [9] 0.999 | [10] 1.02 | [11] 0.978 | [12] 0.973 | [13] 1.01 | [14] 0.958 | [15] 0.938 | [16] 1.1 | [17] 0.989 | [18] 0.958 | [19] 0.928 | [20] 0.949

CC(C)(CO)C(O)(CCc1ccc(Cl)cc1)Cn1cncn1 (stereo not given)
inactive: [1] 1.01 | [2] 0.955 | [3] 0.998 | [4] 0.967 | [5] 1.01 | [6] 0.969 | [7] 0.994 | [8] 0.967 | [9] 0.991 | [10] 0.991 | [11] 0.989 | [12] 1.03 | [13] 0.999 | [14] 1.1 | [15] 1 | [16] 0.88 | [17] 1.04 | [18] 0.979 | [19] 0.88 | [20] 0.985
